From PubChem BioAssay
Sfp PPTase inh: Sfp phosphopantetheinyl transferase inhibition. Potency, µM, usual class: inhibitors. Biochemical Sfp PPTase activity, qHTS. Q9F4F7. actives 3.5% (n = 310,000). AID 1490;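 further: the enzyme is Sfp with the accession as filed and its product quenches rhodamine fluorescence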
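Sfp 15 nM + cpd, 15 min RT; start w/ rhodamine-CoA 5 uM, BHQ-2-YbbR 12.5 uM (final); 50 mM Hepes pH 7.6, 10 mM MgCl2, 0.01% NP-40, 0.01% BSA; read 525/598 nm at 0 and 30 min.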
G9a block: inhibitors of human histone lysine methyltransferase G9a; Q96KQ7; actives 8.8% (n = 350,000); G9a H3K9 monomethylation, AlphaScreen, 2 h; Potency, µM (doses to about 102 µM), actives largely listed as inhibitors; further: nearly all actives have a fitted effect of over 75% in size
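G9a (20 nM) was preincubated 15 min with compound, then reacted 2 h at room temperature with 500 nM biotin-H3K9 peptide and 20 µM SAM. Monomethyl-H3K9 detected by AlphaScreen using anti-H3K9me1 antibody.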
ALOX12 inh: inhibitors of human 12S-lipoxygenase ALOX12. P18054. purified 12hLO, xylenol orange hydroperoxide absorbance. Potency, µM (titrated, usually from 108 µM), usual class: inhibitors. actives 1.1% (n = 580,000)
Target sequence (P18054 whole entry, looked up): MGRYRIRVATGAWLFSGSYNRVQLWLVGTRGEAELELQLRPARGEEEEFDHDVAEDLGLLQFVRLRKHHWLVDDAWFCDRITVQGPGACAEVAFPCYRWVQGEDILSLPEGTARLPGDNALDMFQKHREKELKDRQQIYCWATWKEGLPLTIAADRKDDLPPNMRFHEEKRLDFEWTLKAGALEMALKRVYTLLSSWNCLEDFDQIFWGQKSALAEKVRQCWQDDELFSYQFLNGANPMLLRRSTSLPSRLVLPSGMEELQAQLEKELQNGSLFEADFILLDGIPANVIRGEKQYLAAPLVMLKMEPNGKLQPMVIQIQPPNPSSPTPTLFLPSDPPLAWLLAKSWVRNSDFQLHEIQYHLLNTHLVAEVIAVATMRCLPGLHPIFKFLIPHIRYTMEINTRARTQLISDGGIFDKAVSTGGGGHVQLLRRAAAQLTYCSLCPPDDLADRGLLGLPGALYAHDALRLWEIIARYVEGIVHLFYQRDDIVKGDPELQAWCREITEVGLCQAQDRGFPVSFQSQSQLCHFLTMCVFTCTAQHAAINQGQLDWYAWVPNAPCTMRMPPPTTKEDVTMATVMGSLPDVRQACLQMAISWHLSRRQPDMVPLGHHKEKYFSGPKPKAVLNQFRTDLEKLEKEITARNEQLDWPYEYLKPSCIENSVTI
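Hydroperoxide product was detected by ferrous iron/xylenol orange as the 573 to 405 nm absorbance ratio. Arachidonic acid at 40 uM (final) was turned over for 30 min at room temperature by 150 nM human 12hLO, pH 7.0 Hepes buffer, after 15 min compound preincubation.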
BAZ2B block: blocks human BAZ2B | Q9UIF8 | AlphaScreen BAZ2B-H3K14Ac peptide displacement | Potency, µM (highest dose often 114 µM), usual class: inhibitors | actives 4.4% (n = 360,000); further: nearly all actives have a fitted effect of over 60% in size
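Complex of BAZ2B and biotin-H3K14Ac (50 nM apiece) forms over 30 min at RT, then faces library compounds up to 110 uM for another 30 min; AlphaScreen beads added, 20 min dark incubation, luminescence read.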
HP1b chromo inh: HP1-beta chromodomain-methylated histone interaction inhibition | P83916 | AlphaScreen HP1-beta / biotin-H3K9me3 peptide binding | Potency, µM (doses to about 114 µM), most hits filed as inhibitors | actives 0.56% (n = 390,000) | AID 540317; further: nearly all actives have a fitted effect of over 70% in size
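HP1-beta protein (50 nM final) preincubated 30 min at room temperature with biotinylated H3(1-18)K9me3 peptide (50 nM) in PBS pH 7.4, 0.01% Tween-20, then compound added for 30 min. AlphaScreen streptavidin donor/nickel chelate acceptor beads (10 ug/mL final), 30 min dark, luminescence read.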
JMJD2A Tudor inh: inhibitors of human JMJD2A Tudor domain; AlphaScreen JMJD2A-Tudor / H3K4me3 peptide binding; actives 4.4% (n = 390,000); Potency, µM (doses to about 114 µM), usual class: inhibitors; further: nearly all actives have a fitted effect of over 50% in size
Hits are given with their value; [ ] = remark or other dose. Sampled rows, rich in hits. Any-hit rate of the full collection: about 8.7%. The call rests on the fitted dose curve; in most records, active means well fitted curve in the direction sought with a large enough effect; inconclusive means small, poorly fitted or top-dose-only effect, or another doubt; inactive means no such curve, though single readings can be large; an effect the other way counts as inactive or inconclusive.

Results for Fc1ccc(CN2CCN(C(c3ccccc3)c3ccccc3)CC2)cc1 ?
Sfp PPTase inh: inactive; G9a block: 32µM; ALOX12 inh: inactive; BAZ2B block: 50µM; HP1b chromo inh: inconclusive; JMJD2A Tudor inh: 22µM

Results for O=C(Nc1ccc(NC(=S)NC(=O)c2cccs2)cc1)c1ccco1 ?
Sfp PPTase inh: inactive; G9a block: 50µM; ALOX12 inh: inconclusive; BAZ2B block: inactive; HP1b chromo inh: inactive; JMJD2A Tudor inh: inactive

Results for CCc1nnc(NS(=O)(=O)c2ccc(NC(=S)NC(=O)c3ccncc3)cc2)s1 ?
Sfp PPTase inh: inactive; G9a block: 50µM; ALOX12 inh: inconclusive; BAZ2B block: inconclusive; HP1b chromo inh: inactive; JMJD2A Tudor inh: inconclusive

Results for Cc1cc2cc3c(cc2nc1SCC(=O)Nc1nc(C)c(C)s1)OCO3 ?
Sfp PPTase inh: 25.1µM; G9a block: inactive; ALOX12 inh: inactive; BAZ2B block: inactive; HP1b chromo inh: inactive; JMJD2A Tudor inh: inactive

How did COc1ccnc(-c2nnc3ccc(N(C)c4ccccc4)nn23)c1 do in these assays?
ALOX12 inh: inactive

What do the screens show for `COCCCNC(=S)N/N=C/c1ccc(O)cc1`?
Sfp PPTase inh: inactive; G9a block: inactive; ALOX12 inh: inconclusive; BAZ2B block: inactive; HP1b chromo inh: inactive; JMJD2A Tudor inh: inactive

Results for CCCCN1CN(S(=O)(=O)c2ccc(OC)cc2)c2nc3ccccc3nc21 ?
Sfp PPTase inh: inactive; G9a block: 35µM; ALOX12 inh: inactive; BAZ2B block: inconclusive; HP1b chromo inh: inactive; JMJD2A Tudor inh: inactive

What do the screens show for `COc1ccc(-c2nc(C(C)C)nc3c2CCN(C(=O)c2ccccc2Cl)CC3)cc1`?
ALOX12 inh: inactive

Results for CC(=O)NNC(=S)NC1CC2CCC1C2 (stereo unspecified) ?
ALOX12 inh: inactive

What do the screens show for `Cc1ccc(NCc2ccccc2O)c(C)c1`?
Sfp PPTase inh: inactive; G9a block: 44.7µM; ALOX12 inh: inactive; BAZ2B block: 31.6µM; HP1b chromo inh: inactive; JMJD2A Tudor inh: inconclusive

What do the screens show for `Cc1ccc(C(=O)N2CCC23Cc2ccccc2NC3=O)cc1` (stereo unspecified)?
ALOX12 inh: inactive

Results for O=C(Nc1cc(S(=O)(=O)N2CCOCC2)ccc1Oc1ccc(F)cc1)C1=COCCO1 ?
G9a block: 50.1µM; ALOX12 inh: inactive; BAZ2B block: inactive; HP1b chromo inh: inactive; JMJD2A Tudor inh: inactive

Results for CCN(CC)CCNC(C(=O)Nc1cccc(C(C)=O)c1)c1ccccc1 (stereo unspecified) ?
Sfp PPTase inh: inconclusive; G9a block: inconclusive; ALOX12 inh: inconclusive; BAZ2B block: 56.2µM; HP1b chromo inh: inconclusive; JMJD2A Tudor inh: 1.12µM

Results for COC(=O)COc1ccc(S(=O)(=O)NCc2ccccn2)cc1 ?
Sfp PPTase inh: inactive; ALOX12 inh: inactive; BAZ2B block: inactive; HP1b chromo inh: inactive; JMJD2A Tudor inh: inactive

Results for CCC(CC)C(=O)NC[C@H]1O[C@@H](CC(=O)NC(C)C)[C@H](O)[C@@H]1O ?
ALOX12 inh: inactive

Results for CCc1ccc(-c2cc(C(=O)NCc3ccco3)c3ccccc3n2)cc1 ?
ALOX12 inh: 14.1µM

Results for CC(C)Cc1nnc(NC(=O)CN2C(=O)c3ccccc3C2=O)s1 ?
Sfp PPTase inh: 22µM; G9a block: 25µM; ALOX12 inh: inactive; BAZ2B block: inactive; HP1b chromo inh: inactive; JMJD2A Tudor inh: inactive

What do the screens show for `CCOC(=O)C(=NC(C)(C)C)NNc1cc(Cl)ccc1Cl`?
Sfp PPTase inh: inactive; G9a block: 18µM; ALOX12 inh: inactive; BAZ2B block: inconclusive; HP1b chromo inh: inactive; JMJD2A Tudor inh: inconclusive

What do the screens show for `Cc1c(F)cccc1NS(=O)(=O)c1ccc2c(c1)c(C)cc(=O)n2C`?
Sfp PPTase inh: inactive; G9a block: inactive; ALOX12 inh: inactive; BAZ2B block: 50µM; HP1b chromo inh: inactive; JMJD2A Tudor inh: inactive

What do the screens show for `NC(=O)c1cccc2c1-c1ccccc1/C2=N/NC(N)=S`?
Sfp PPTase inh: inactive; G9a block: 45µM; ALOX12 inh: inconclusive; BAZ2B block: inconclusive; HP1b chromo inh: inactive; JMJD2A Tudor inh: inactive

How did COCc1nnc(NC(=O)c2ccccc2[N+](=O)[O-])s1 do in these assays?
Sfp PPTase inh: inactive; G9a block: 20µM; ALOX12 inh: inactive; BAZ2B block: inactive; HP1b chromo inh: inactive; JMJD2A Tudor inh: inactive

Results for Cc1c(C(=O)Nc2ccc(Nc3ccccc3)cc2)cccc1[N+](=O)[O-] ?
Sfp PPTase inh: inactive; G9a block: 40µM; ALOX12 inh: inactive; BAZ2B block: inconclusive; HP1b chromo inh: inactive; JMJD2A Tudor inh: inconclusive

What do the screens show for `Cc1cc(C)c(OCC(=O)Nc2ccc(N3CCOCC3)cc2)c(Br)c1`?
Sfp PPTase inh: inactive; G9a block: inactive; ALOX12 inh: inactive; BAZ2B block: inactive

Results for O=C(O)CSCC(=O)N1N=C2/C(=C/c3ccccc3)CCCC2C1c1ccccc1 (stereo unspecified) ?
Sfp PPTase inh: inactive; G9a block: 50µM; ALOX12 inh: inactive; BAZ2B block: inactive; HP1b chromo inh: inactive; JMJD2A Tudor inh: inactive

How did CC(=O)Nc1ccc(NC(=O)c2cc(-c3ccco3)nc3ccccc23)cc1 do in these assays?
ALOX12 inh: 11µM

What do the screens show for `COc1cc(N=Nc2cccc(S(N)(=O)=O)c2)c2ccccc2c1N`?
Sfp PPTase inh: inconclusive; G9a block: 13µM; ALOX12 inh: 6.3µM; BAZ2B block: 13µM; HP1b chromo inh: 28µM; JMJD2A Tudor inh: 13µM

What do the screens show for `CSc1ccc(C2N=C(c3ccccc3)NO2)cc1` (stereo unspecified)?
Sfp PPTase inh: inactive; G9a block: inconclusive; BAZ2B block: inactive; HP1b chromo inh: inactive; JMJD2A Tudor inh: inactive

How did CCOc1cccc(C2/C(=C(\O)c3ccc4c(c3)OCCO4)C(=O)C(=O)N2Cc2ccncc2)c1 (stereo unspecified) do in these assays?
Sfp PPTase inh: inactive; G9a block: inactive; ALOX12 inh: inactive; BAZ2B block: inactive; HP1b chromo inh: inactive; JMJD2A Tudor inh: inactive

Results for Cc1cccc(C)c1N1C(=O)CC(N2CCN(S(=O)(=O)c3ccccc3F)CC2)C1=O (stereo unspecified) ?
ALOX12 inh: inactive; HP1b chromo inh: inactive; JMJD2A Tudor inh: inactive

Results for CC(C)(C)OC(=O)N1CC(NCc2cc(F)cc(F)c2)C1 ?
ALOX12 inh: inactive[12.5 µM]
